Data reported in PubChem BioAssay.
Calls of active or inactive are those of the source.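 How the source made its calls, unless noted: active means compounds that lower survival of HCT116 colon cancer cells in the luminescence readout, no numeric limit stated; inactive means the rest.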

Experiments:
[1] = stimulators of nuclear beta-catenin in C2C12, primary screen, imaging, WNT3A-conditioned medium, mouse C2C12, NPC library (AID 1117326; in the data active means nuclear beta-catenin stimulation mostly above about 4.2%, no sharp cut-off; inactive means mostly below about 10%); conditions: stronger effect = higher value
[2] = stimulators of insulin release from INS-1E, primary screen, cell-based, 5 mM glucose, NPC library (AID 1117329;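 active means compound raises insulin release from rat beta cells at 5 mM glucose, no numeric limit stated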); conditions: rat INS-1E insulin secretion, at 10 µM, stronger effect = higher value
[3] = growth inhibition of GSK3B-pretreated HCT116 cells – cell-based, CellTiter-Glo, 0.2 to 20 µM (AID 1117336;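 active means compounds lowering colon cancer cell viability after pretreatment blocking the GSK3B kinase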); conditions: HCT116 viability after GSK3B inhibitor, at 20 µM, stronger effect = higher value
[4] = inhibition of endothelial tube formation, primary screen, imaging, VEGF stimulated, CD31 staining, tube area, NPC library (AID 1117340;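 active means compound that reduces growth-factor-driven endothelial tube area in a mixed cell culture, no cutoff stated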); conditions: VEGF-stimulated ADSC/ECFC co-culture, at 10 µM, stronger effect = higher value
[5] = glucagon-like peptide 1 release enhancers, primary assay, NCI-H716 cell line, NPC library (AID 1117341;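 active means compound raises GLP1 secretion from the human gut endocrine cells, with no numeric limit stated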); conditions: NCI-H716 cells, at 10 µM, stronger effect = higher value
[6] = HCT116 colon cancer cell growth inhibition, primary screen, CellTiter-Glo luminescence, NPC library (AID 1117342); conditions: at 20 µM (top of the series)
[7] = CellTiter-Glo luminescent readout of SW480 viability loss, NPC library primary (AID 1117343;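 active means compounds that lower viability of the colon cancer cells in the luminescence readout, with no numeric limit stated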); conditions: CellTiter-Glo luminescence; at 20 µM (top of the series) unless noted
[8] = decreased DLD-1 cellular survival, CellTiter-Glo luminescent readout, NPC compound collection, primary HTS (AID 1117346;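 active means compounds that lower survival of DLD-1 colon cancer cells in the luminescence readout, no cutoff given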); conditions: DLD-1 viability, CellTiter-Glo luminescence; at 20 µM (top of the series)
[9] = differential killing of epithelial or mesenchymal cells, primary screen, imaging, PC-3E GFP, TEM4-18 mCherry, co-culture (AID 1345086;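 active means compounds killing one labelled cell type while sparing the other, by normalised counts and ratio limits, not self-fluorescent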;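 on all read-outs here: cells exposed to compound for 72 h before imaging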;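 on red/green cell ratio (normalised): normalised mesenchymal count divided by normalised epithelial count so high means epithelial killing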); conditions: imaging cell counts, at 1 µM; for red/green cell ratio (normalised): actives lie on both sides, counts scaled to control wells, 1 = unselective
[10] = sensitizers of A549 cells to miR-34 induction, primary screen, imaging, A549 dox-inducible miR-34, nuclei and caspase counts (AID 1347080;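 active means compounds whose cell count with miR-34 switched on is under 0.7 times the count with it off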); conditions: A549 miR-34 inducible, Hoechst nuclei count, 48 h
[11] = biological target: NAD(+) hydrolase SARM1 (Homo sapiens) (UniProt Q6SZW1); assay: SARM1 TIR NADase inhibitors, cell lysate, NAD-Glo luminescence (AID 1508614;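 active means compound whose remaining NAD level is above about 45 nM, limit read from the data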); conditions: SAM-TIR HEK293T lysate NADase, at 1 µM, stronger effect = higher value
NAD(+) hydrolase SARM1 (Homo sapiens), sequence (Q6SZW1 whole entry, looked up): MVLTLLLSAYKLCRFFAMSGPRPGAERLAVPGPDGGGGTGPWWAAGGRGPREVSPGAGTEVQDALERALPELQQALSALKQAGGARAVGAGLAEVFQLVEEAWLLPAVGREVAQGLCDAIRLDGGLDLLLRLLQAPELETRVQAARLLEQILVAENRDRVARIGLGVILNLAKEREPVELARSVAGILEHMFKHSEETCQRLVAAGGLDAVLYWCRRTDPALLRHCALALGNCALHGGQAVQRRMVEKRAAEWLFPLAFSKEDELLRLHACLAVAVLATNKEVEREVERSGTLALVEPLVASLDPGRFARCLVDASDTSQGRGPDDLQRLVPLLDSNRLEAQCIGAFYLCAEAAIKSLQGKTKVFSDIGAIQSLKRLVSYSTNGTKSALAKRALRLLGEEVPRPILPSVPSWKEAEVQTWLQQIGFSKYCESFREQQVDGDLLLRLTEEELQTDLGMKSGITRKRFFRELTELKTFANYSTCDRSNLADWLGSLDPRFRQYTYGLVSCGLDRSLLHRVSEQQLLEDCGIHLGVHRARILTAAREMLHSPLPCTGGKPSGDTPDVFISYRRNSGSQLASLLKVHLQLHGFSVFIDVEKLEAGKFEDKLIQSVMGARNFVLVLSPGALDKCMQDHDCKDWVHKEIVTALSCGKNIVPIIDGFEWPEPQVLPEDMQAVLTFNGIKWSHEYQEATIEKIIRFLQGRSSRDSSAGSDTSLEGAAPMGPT

[12] = liver-stage malaria parasite growth inhibition, primary screen, cell-based, HepG2, luciferase luminescence, HepG2 viability (AID 624349; in the data active means parasite load remaining mostly below about 12%, no sharp cut-off; inactive means mostly above about 10%;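 further: 100% = mean of DMSO negative control wells on the same plate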); conditions: P. berghei liver stage in HepG2, luciferase luminescence, concentration not given here; parasite load remaining: stronger effect = lower value; viability: measured here: HepG2 viability without parasites
[13] = measured here: epithelial PC-3E GFP cell survival
[14] = measured here: mesenchymal TEM4-18 mCherry cell survival
[15] = stronger effect = lower value, cell number ratio, induced over uninduced
[16] = measured here: relative caspase fold change +Dox/-Dox
[17] = measured here: total cells with miR-34 induction, stronger effect = lower value
[18] = measured here: total cells without miR-34 induction

| Structure (SMILES) | nuclear beta-catenin stimulation ([1]; at 10 µM) | nuclear beta-catenin stimulation ([1]; stimulation, at 2 µM) [%] | insulin secretion stimulation [2] | viability decrease [3] | tube area decrease [4] | GLP1 secretion stimulation [5] | inhibition of viability [6] | viability decrease (inhibition) [7] | viability decrease (inhibition) [8] | red/green cell ratio (normalised) [9] | normalised cell number [9, 13] | normalised cell number [9, 14] | fold change [10, 15] | fold change [10, 16] | cell count [10, 17] | cell count [10, 18] | remaining NAD [11] | parasite load remaining [12] | viability [12] [%] |
| --- | --- | --- | --- | --- | --- | --- | --- | --- | --- | --- | --- | --- | --- | --- | --- | --- | --- | --- | --- |
| O=S(=O)(O)c1cc(I)c(O)c2ncccc12 | -0.8% (inactive) | -0.5 | -0.3% (inactive) | 62.2% (active) | -5.5% (inactive) | -2.6% (inactive) | 41% (inactive) | 77.9% (active) | 53.4% (active) | 1 (inactive) | 1.1 | 1.11 | 1.07 (inactive) | 0.778 | 5970 | 5570 | 10 nM (inactive) | – | – |
| NC(=O)C1(N2CCCCC2)CCN(CCCC(=O)c2ccc(F)cc2)CC1 | -0.9% (inactive) | -2 | -0.5% (inactive) | -17.7% (inactive) | 11.1% (inactive) | 2.8% (inactive) | 15.3% (inactive) | 12.8% (inactive) | -5.9% (inactive) | 0.88 (inactive) | 1.16 | 1.02 | 0.938 (inactive) | 0.733 | 8980 | 9580 | 10 nM (inactive) | – | – |
| OCCc1ccccc1 | 4.3% (inactive) | -0.1 | -0.8% (inactive) | -30.2% (inactive) | -4.7% (inactive) | -0.7% (inactive) | -7.95% (inactive) | 11.9% (inactive) | -12.4% (inactive) | 0.97 (inactive) | 1.02 | 1 | 0.881 (inactive) | 7.55 | 11500 | 13000 | 10 nM (inactive) | 52.9% (inactive) | 121 |
| CCOC(=O)c1ccc(O)cc1 | -0.6% (inactive) | 0.9 | 5.1% (inactive) | 1.8% (inactive) | -5% (inactive) | 2.1% (inactive) | 4.1% (inactive) | 29.4% (inactive) | 11.2% (inactive) | 0.82 (inactive) | 1.05 | 0.86 | 0.873 (inactive) | 1.39 | 10900 | 12500 | 10 nM (inactive) | 75.1% (inactive) | 94.6 |
| CC1=C(C/C=C(\C)CCC[C@H](C)CCC[C@H](C)CCCC(C)C)C(=O)c2ccccc2C1=O | 0.3% (inactive) | -0.8 | -2.6% (inactive) | -3.55% (inactive) | 23.9% (inactive) | 2.3% (inactive) | -10.9% (inactive) | -45.3% (inactive) | -6.65% (inactive) | 1.1 (inactive) | 0.92 | 1.01 | 0.94 (inactive) | 3.52 | 11600 | 12300 | 10 nM (inactive) | 21.8% (inactive) | 93.1 |
